This excerpt belongs to a sample that is enriched for hits.
Methyltransferases: Primary Screen for Target Class Profiling of Small Molecule Inhibitors of Methyltransferases; purified enzyme, MTase-Glo SAH luminescence; stronger effect = lower value; calls only at 40 µM; 3.9% of 25,000 active; call rule not given here
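Each enzyme was reacted with SAM and its substrate, with compounds tested once at 40 uM; SAH formed was read by MTase-Glo luminescence.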
Each line names hits and unclear results; the compound was inactive in the other large screens.

C=C1CC[C@H]2C(=C)CC[C@H]3C(=C)C(=O)O[C@@H]3[C@@H]12	none
O=C(CCCc1nnc2n3nc(-c4ccccc4)nc3c3ccccc3n12)N1CCN(C2CCCCC2)CC1	none
COc1ccc2cc(CNc3ccc(C)cc3)c(=O)n(CC(=O)Nc3cccc(C(F)(F)F)c3)c2c1	Methyltransferases active
CC(=O)Nc1c2n(c3ccc(F)cc13)CC(C)(C(=O)NC1CCCC1)N(CCC(C)C)C2=O (centres undefined)	none
CNCCN(C)Cc1cn[nH]c1-c1ccc(OC2CC(OCCC3CCOCC3)C2)cc1 (centres undefined)	Methyltransferases active
Cc1ccc(-c2cc3c(ccn3C)c(C(=O)NCc3cccnc3)n2)cn1	none
O=C(NCC1CCCO1)c1cc(-c2ccccc2F)cc2c1OCCN2Cc1cccnc1 (centres undefined)	none
Cc1ccc(C)c(C(=O)Cn2nc3n(C)c(=O)c4ccc(C(=O)NC5CCCCC5)cc4n3c2=O)c1	none
C[C@@H](OC(=O)/C=C/c1ccc(O)cc1)C1=C[C@]2(C=C[C@@H]3C(C(=O)O)=CO[C@@H](O[C@@H]4O[C@H](CO[C@@H]5O[C@H](CO)[C@@H](O)[C@H](O)[C@H]5O)[C@@H](O)[C@H](O)[C@H]4O)[C@@H]32)OC1=O	none
CCCn1c(=O)c2ccc(C(=O)NC3CCCC3)cc2n2c(=O)n(CC(=O)Nc3ccccc3)nc12	none
CC1=CC(=O)C2C(C)(C)CCC[C@]2(C)[C@H]1CO (some centres undefined)	none
COc1cc(N2CCOCC2)ccc1NC(=O)c1csc(-c2cccnc2)n1	none
COc1ccc(OC)c(S(=O)(=O)N2CCC[C@H](n3c(=O)n(C)c4cccnc43)C2)c1	none
COc1ccc(N2C(=O)c3cc4occc4n3CC2(C)C(=O)NC2CCCCCC2)cc1Cl (centres undefined)	none
CC1CCN(S(=O)(=O)c2ccc3c(ccn3CC(=O)N3CCc4ccccc4C3)c2)CC1	none
COc1ccc2cc3n(c2c1)CC(C)(C(=O)NC1CCCC1)N(Cc1ccc(F)cc1)C3=O (centres undefined)	none
COC(=O)c1cc2n(n1)CC(C)(C(=O)NC1CCCC1)N(Cc1ccc(OC)cc1OC)C2=O (centres undefined)	none
O=C(CCc1nnc2n(CCc3ccccc3)c(=O)c3ccccc3n12)NCCCN1CCOCC1	none
C=Cc1cc(O)cc2nc(-c3ccc(O)c(F)c3)oc12	Methyltransferases active
O=C(Nc1ccc(Br)cc1)N1Cc2c(sc3c2CCCC3)-n2cccc2C1c1ccccc1 (centres undefined)	none
CCOCCCN1C(=O)c2cc3occc3n2CC1(C)C(=O)NC1CCCCCC1 (centres undefined)	none
CC(C)NC(=O)c1ccc2c(=O)n(Cc3ccccc3)c3nn(Cc4cccc(F)c4)c(=O)n3c2c1	none
CC1CCC(NC(=O)C2(C)Cn3c(ccc3-c3ccccc3)C(=O)N2CCCc2ccccc2)CC1 (centres undefined)	none
CCc1c(-c2ccccc2)c(-c2ccccc2)nn1-c1ccccc1-c1cccc(OCC(=O)O)c1	Methyltransferases active
COc1cc2nc(N3CCN(C(=O)COc4c(OC)cccc4C(C)C)CC3)nc(N)c2cc1OC	none
CC1(CO)CC[C@]2(C(=O)O[C@@H]3O[C@H](CO)[C@@H](O)[C@H](O)[C@H]3O)CC[C@]3(C)C(=CCC4[C@@]5(C)CC[C@H](O[C@@H]6O[C@H](C(=O)O)[C@@H](O)[C@H](O)[C@H]6O)C(C)(C)C5CC[C@]43C)C2C1 (some centres undefined)	none
CCCn1c(=O)c2ccc(C(=O)NC3CCCC3)cc2n2c(SCC(=O)NC3CCCC3)nnc12	none
Cc1cc(N(C)C)ccc1-c1nc2ccc(-c3nc4ccc(N5CCN(C)CC5)cc4[nH]3)cc2[nH]1	Methyltransferases active
Cc1ccc(N2C(=O)c3ccc(-c4ccco4)n3CC2(C)C(=O)NCc2ccc(Cl)cc2)c(C)c1 (centres undefined)	none
CC(=O)NCCCCn1c2c(c3ccccc31)C(=O)NCC2	Methyltransferases active
Cc1ccc(NS(=O)(=O)c2cc3c(cc2Cl)n(C)c(=O)n3C)c(C)c1	none
COC(=O)C1=CO[C@@H](O[C@@H]2O[C@H](CO)[C@@H](O)[C@H](O)[C@H]2O)[C@@H]2[C@@H](CO)[C@@H](O)C(O)[C@H]12 (some centres undefined)	none
O=C(CCn1ccc2cc(S(=O)(=O)N3CCCCC3)ccc21)NCCc1ccc(Cl)cc1	none
COC(=O)C1=COC(OC2OC(CO)C(O)C(O)C2O)C2C1C=CC2(O)CO (centres undefined)	none
CCN(CC)CCCNC(=O)CCCc1nnc2n3nc(-c4ccccc4)nc3c3ccccc3n12	Methyltransferases active
CN(CC(=O)Nc1ccc(Cl)cc1)S(=O)(=O)c1ccc2[nH]c3c(c2c1)CCCC3	none
Cn1c(=O)n(C)c2cc(S(=O)(=O)NCC3CCCO3)ccc21 (centres undefined)	none
COc1ccc(NC(=O)N2CCCC(CN3CCC(C)CC3)CC2)cc1 (centres undefined)	none
CCN1CCN(c2nc3c(S(=O)(=O)c4ccccc4)nnn3c3ccccc23)CC1	none
CCOC(=O)c1cc2n(n1)CC(C)(C(=O)NC1CCCCC1)N(CCCc1ccccc1)C2=O (centres undefined)	none
O=C(c1ccc(Cl)c([N+](=O)[O-])c1)N1CCN(c2ccccc2F)CC1	none
O=C(CCCc1nnc2n3nc(-c4ccccc4)nc3c3ccccc3n12)NCCN1CCCC1	Methyltransferases active
CCCn1c(=O)c2ccc(C(=O)NC3CCCCC3)cc2n2c(SCC(=O)NC(C)C)nnc12	none
COC(=O)Cn1c(=O)oc2cc(S(=O)(=O)NCCc3sccc3C)ccc21	none
COC(=O)c1cc2n(n1)CC(C)(C(=O)NC1CCCCCC1)N(Cc1cccc(OC)c1)C2=O (centres undefined)	none
COC(=O)[C@@H](N)Cc1ccc(O)c(O)c1	none
COc1ccc(OC)c(CCN2C(=O)c3cc4ccccc4n3CC2(C)C(=O)NCc2ccccc2OC)c1 (centres undefined)	none
COc1ccccc1CNC(=O)c1ccc2c(=O)nc3c(-c4ccc(C)cc4)n[nH]n3c2c1	none
Cn1c2c(c3ccccc31)C(C(=O)NCc1ccc(F)cc1)N(Cc1ccc(Cl)cc1)C(=O)CS2 (centres undefined)	none
CCCn1c(=O)c2ccc(C(=O)NC(C)C)cc2n2c(=O)n(CC(=O)Nc3ccc(F)cc3)nc12	none
Cc1cc2c(cc3n2CC(C)(C(=O)NC2CCCCCC2)N(Cc2ccc(OC(C)C)cc2)C3=O)o1 (centres undefined)	none
O=C(CCn1ccc2cc(S(=O)(=O)N3CCCCC3)ccc21)NCCc1ccco1	none
c1ccc2c(c1)OCC(CCn1ccnc1-c1cc3n(n1)CCNC3)O2 (centres undefined)	none
C=CCn1c(=O)c2ccc(C(=O)NCC(C)C)cc2n2c(=O)n(CC(=O)NC(C)C)nc12	none
CCCn1c(=O)c2cc(Cl)ccc2n2c(=O)n(CC(=O)N3CCN(c4ccc(F)cc4)CC3)nc12	none
COc1cnc(-c2ccc(Cn3c(CC(C)(C)C(=O)O)c(SC(C)(C)C)c4cc(OC[C@@H]5Cc6ccccc6N5C(C)=O)ccc43)cc2)nc1	Methyltransferases active
COc1ccccc1CNCCCCCCNCCCCCCCCNCCCCCCNCc1ccccc1OC	Methyltransferases active
CCCn1c(=O)c2ccc(C(=O)NC(C)CC)cc2n2c(SCC(=O)Nc3ccc(F)cc3)nnc12 (centres undefined)	none
CC(C)OCCCn1c(=O)c2ccccc2n2c(SCc3cccc(F)c3)nnc12	none
CCCc1c(-c2ccc(O)cc2)nn(-c2ccc(O)cc2)c1-c1ccc(O)cc1	Methyltransferases active
Cc1coc2c1C(=O)C(=O)c1c-2ccc2c(C)cccc12	none
CN1CCN(C(=O)c2cc3n(n2)CC(C)(C(=O)NCc2ccccc2)N(C)C3=O)CC1 (centres undefined)	none
Cc1c(OCc2cccc(-c3ccc(C(=O)O)cc3)c2)cc2c(c1C)C(=O)C(C1CCCC1)C2 (centres undefined)	Methyltransferases active
CC(C)c1c2cc(-c3ccnc(NC4CCC(NC5CCOCC5)CC4)n3)ccc2nn1C (centres undefined)	Methyltransferases active
